Inconclusive results are not listed. Where a call stands in place of a potency, no number is given. Active and inactive are the calls of the source. The call rests on the fitted dose curve; in most records, active means well fitted curve in the direction sought with a large enough effect; inconclusive means small, poorly fitted or top-dose-only effect, or another doubt; inactive means no such curve, though single readings can be large; an effect the other way counts as inactive or inconclusive.

Potency and outcome data for 40 compounds are collected here from PubChem BioAssay (NCATS).

Chain of Furin (Homo sapiens) (P09958 whole entry, looked up): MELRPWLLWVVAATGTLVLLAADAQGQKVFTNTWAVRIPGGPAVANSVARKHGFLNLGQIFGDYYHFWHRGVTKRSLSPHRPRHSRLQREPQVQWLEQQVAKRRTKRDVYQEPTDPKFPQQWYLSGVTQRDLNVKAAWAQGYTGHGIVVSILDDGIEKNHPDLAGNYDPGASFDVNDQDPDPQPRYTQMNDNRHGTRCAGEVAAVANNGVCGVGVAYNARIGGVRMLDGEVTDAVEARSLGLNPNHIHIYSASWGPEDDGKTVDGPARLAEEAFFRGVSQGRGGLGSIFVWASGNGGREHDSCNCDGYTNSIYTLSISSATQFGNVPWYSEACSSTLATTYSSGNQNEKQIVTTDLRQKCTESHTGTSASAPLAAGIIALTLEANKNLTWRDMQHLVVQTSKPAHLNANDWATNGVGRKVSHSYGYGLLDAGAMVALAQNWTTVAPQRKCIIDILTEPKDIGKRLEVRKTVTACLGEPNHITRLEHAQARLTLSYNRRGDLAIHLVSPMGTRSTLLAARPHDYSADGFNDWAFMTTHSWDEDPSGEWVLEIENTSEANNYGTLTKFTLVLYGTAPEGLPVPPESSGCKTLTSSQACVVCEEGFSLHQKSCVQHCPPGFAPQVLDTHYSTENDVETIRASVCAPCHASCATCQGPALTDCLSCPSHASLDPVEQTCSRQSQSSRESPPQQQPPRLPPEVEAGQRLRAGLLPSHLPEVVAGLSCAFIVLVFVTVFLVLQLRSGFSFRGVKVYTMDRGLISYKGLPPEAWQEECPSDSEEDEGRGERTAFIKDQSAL
Chain of N-terminal Xaa-Pro-Lys N-methyltransferase 1 (Homo sapiens) (Q9BV86 whole entry, looked up): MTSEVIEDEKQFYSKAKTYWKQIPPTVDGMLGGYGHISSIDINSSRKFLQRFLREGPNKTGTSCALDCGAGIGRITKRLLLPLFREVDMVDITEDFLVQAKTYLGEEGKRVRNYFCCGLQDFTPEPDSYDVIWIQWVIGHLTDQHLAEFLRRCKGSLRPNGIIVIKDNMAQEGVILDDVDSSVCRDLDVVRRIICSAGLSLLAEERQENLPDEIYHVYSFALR

System in one experiment: not listed separately
The experiment in a line: qHTS of pediatric cancer cell lines to identify multiple opportunities for drug repurposing: Confirmatory screen for Saos-2 cells (AID 1347127). Further: nearly all actives have a fitted effect of over 60% in size. Further: potency means the concentration at half of the fitted maximal effect. Particulars: Saos-2 osteosarcoma cell viability; series mostly up to 45.9 µM. The method in brief: (§1)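 Cells (500-1,000/well) rested 5 h, then received compounds for 48 h; metabolically active cells were measured by CellTiter-Glo luminescence. Final concentrations spanned up to 46 µM (MIPE, 11-point) or 0.59 nM-46 µM (NPC, 8-point) in primary screens, 11-point in follow-ups.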
On the technique in general: Quantitative high-throughput screening tests each substance at several concentrations.
Take `C[C@]12CCC(=O)C=C1CC[C@@H]1[C@@H]2CC[C@@]2(C)[C@H]1CC[C@]2(C)O`: the Potency result was “inactive”.
Same read-out and setting: as for `CC(NC(C)(C)C)C(=O)c1cccc(Cl)c1` (stereo not drawn), the figure is 18.5 µM (active); as for `O=P1(N(CCCl)CCCl)NCCCO1` (stereo not drawn), “inactive”.
As to `C[C@](O)(CS(=O)(=O)c1ccc(F)cc1)C(=O)Nc1ccc(C#N)c(C(F)(F)F)c1`, the Potency result is “inactive”.
The same measure, in the same setting: the same measure for `O=C(N/N=C/c1ccc([N+](=O)[O-])o1)c1cc([N+](=O)[O-])cc([N+](=O)[O-])c1O`: “inactive”; for `CCOP(=S)(OCC)Oc1ccc2c(C)c(Cl)c(=O)oc2c1`: “inactive”.
Same read-out and setting: as for `CCCN(CCC)C(=O)Cc1c(-c2ccc(Cl)cc2)nc2ccc(Cl)cn12`, the entry is “inactive”.

System in the next experiment: not listed separately
The experiment in a line: qHTS of pediatric cancer cell lines to identify multiple opportunities for drug repurposing: Confirmatory screen for OHS-50 cells (AID 1347128).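 Further: compound exposure lasted 48 h at 37 degrees C; nearly all actives have a fitted effect of over 55% in size.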 Further: potency means the concentration at half of the fitted maximal effect. Particulars: OHS-50 osteosarcoma cells viability; series mostly up to 45.9 µM. The method in brief: as §1
For the compound `C[C@]12CCC(=O)C=C1CC[C@@H]1[C@@H]2CC[C@@]2(C)[C@H]1CC[C@]2(C)O`, the Potency result is “inactive”.
The same measure, in the same setting: the same measure for `O=C(O)CCCc1ccc(N(CCCl)CCCl)cc1`: “inactive”.
On the same count and under the same terms, as for `O=P1(N(CCCl)CCCl)NCCCO1` (stereo not drawn), the entry is “inactive”; as for `C[C@](O)(CS(=O)(=O)c1ccc(F)cc1)C(=O)Nc1ccc(C#N)c(C(F)(F)F)c1`, “inactive”.
With `O=C(N/N=C/c1ccc([N+](=O)[O-])o1)c1cc([N+](=O)[O-])cc([N+](=O)[O-])c1O`, the Potency result was “inactive”.
Still for that read-out and setting: as for `CCOP(=S)(OCC)Oc1ccc2c(C)c(Cl)c(=O)oc2c1`, the entry is “inactive”.
On the same count and under the same terms, as for `COc1cccc2c1C(=O)c1c(O)c3c(c(O)c1C2=O)C[C@@](O)(C(=O)CO)CC3OC1CC(N2CCOC(OC)C2)C(O)C(C)O1` (stereo partly drawn), the figure is 0.0233 µM (active); as for `CCCN(CCC)C(=O)Cc1c(-c2ccc(Cl)cc2)nc2ccc(Cl)cn12`, “inactive”.

System in a further experiment: not listed separately
The experiment in a line: qHTS of pediatric cancer cell lines to identify multiple opportunities for drug repurposing: Confirmatory screen for SK-N-SH cells (AID 1347129).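 Further: cells exposed to compound for 48 h before viability read; nearly all actives have a fitted effect of over 60% in size.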 Further: potency means the concentration at half of the fitted maximal effect. Particulars: SK-N-SH neuroblastoma cell viability; series mostly up to 46.1 µM. The procedure, abridged:
as §1
Regarding `C[C@]12CCC(=O)C=C1CC[C@@H]1[C@@H]2CC[C@@]2(C)[C@H]1CC[C@]2(C)O`, the Potency result is “inactive”.
Still for that read-out and setting: as for `CC(NC(C)(C)C)C(=O)c1cccc(Cl)c1` (stereo not drawn), the entry is “inactive”; as for `O=C(O)CCCc1ccc(N(CCCl)CCCl)cc1`, “inactive”.
The same measure, in the same setting: as for `O=P1(N(CCCl)CCCl)NCCCO1` (stereo not drawn), the entry is “inactive”; as for `C[C@](O)(CS(=O)(=O)c1ccc(F)cc1)C(=O)Nc1ccc(C#N)c(C(F)(F)F)c1`, “inactive”.
On the same count and under the same terms, the same measure for `O=C(N/N=C/c1ccc([N+](=O)[O-])o1)c1cc([N+](=O)[O-])cc([N+](=O)[O-])c1O`: “inactive”.
In the case of `CCOP(=S)(OCC)Oc1ccc2c(C)c(Cl)c(=O)oc2c1`, the Potency result was “inactive”.
As to `COc1cccc2c1C(=O)c1c(O)c3c(c(O)c1C2=O)C[C@@](O)(C(=O)CO)CC3OC1CC(N2CCOC(OC)C2)C(O)C(C)O1` (stereo partly drawn), the Potency is 0.0235 µM (active).
On the same count and under the same terms, the same measure for `CCCN(CCC)C(=O)Cc1c(-c2ccc(Cl)cc2)nc2ccc(Cl)cn12`: “inactive”.

In a further experiment the target is N-terminal Xaa-Pro-Lys N-methyltransferase 1 (Homo sapiens) (UniProt Q9BV86). The experiment in a line: qHTS Assay for Inhibitors of N-terminal methyltransferase 1 (NTMT1): LOPAC validation of the NTMT1 SAHH-coupled ThioGlo3 Assay (AID 1347143).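 Further: SAH from peptide methylation measured as thiol fluorescence via SAHH coupling and ThioGlo3; nearly all actives have a fitted effect of over 70% in size.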 Particulars: recombinant NTMT1, SAHH-coupled ThioGlo3 fluorescence; series mostly up to 114 µM. The method in brief:
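NTMT1 125nM + cpds (various conc.), 1 min RT; add SAM 100uM/SAHH 10uM/ThioGlo3 15uM (addition mix). SAHH-coupled thiol detection, Ex340/Em450, t0 and 30 min RT; signal normalized to background. LOPAC 1280-cpd pilot.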
For `C=C(C)[C@H]1CN[C@H](C(=O)O)[C@H]1CC(=O)O`, the result was inactive.
The same measure, in the same setting: as for `CC(C)(C)NCC(O)c1ccccc1Cl` (stereo not drawn), the entry is “inactive”; as for `CC(NC(C)(C)C)C(=O)c1cccc(Cl)c1` (stereo not drawn), “inactive”.
Same read-out and setting: the same measure for `CC(C)N(CCC(C(N)=O)(c1ccccc1)c1ccccn1)C(C)C` (stereo not drawn): “inactive”.
On the same count and under the same terms, the same measure for `CCCCCN(C)CCC(O)(P(=O)(O)O)P(=O)(O)O`: “inactive”.
On to `NCCc1ccc(O)cc1`, for which the outcome was inactive.
On the same count and under the same terms, the same measure for `CCC1(c2ccc(N)cc2)CCC(=O)NC1=O` (stereo not drawn): “inactive”; for `COc1ccc2c(c1OC)C(=O)O[C@H]2[C@@H]1c2cc3c(cc2CCN1C)OCO3`: “inactive”.
The same measure, in the same setting: the same measure for `CC(C)c1cccc(C(C)C)c1O`: “inactive”; for `O=C(CCCN1CCC2(CC1)C(=O)NCN2c1ccccc1)c1ccc(F)cc1`: “inactive”.
On the same count and under the same terms, the same measure for `O=c1[nH]oc2c1CCNC2`: “inactive”; for `CN1C(=O)CCS(=O)(=O)C1c1ccc(Cl)cc1` (stereo not drawn): “inactive”.

In another experiment the target is Furin (Homo sapiens) (UniProt P09958). The experiment in a line: Furin counterscreen qHTS for Zika virus inhibitors (AID 1347149). Further: nearly all actives have a fitted effect of over 70% in size. Further: potency means the concentration at half of the fitted maximal effect. Particulars: furin enzymatic counterscreen, fluorogenic substrate; series mostly up to 114 µM. The procedure, abridged:
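Counterscreen measures cleavage of 2 microM BOC-RVRR-AMC, below its ~15 microM Km, by 5 nM full-length human furin at pH 7.0 after a 15-min compound preincubation. Inhibition derives from the 15-min fluorescence increase at 37C.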
Consider `O=C1OC(c2ccc(O)c(S(=O)(=O)O)c2)(c2ccc(O)c(S(=O)(=O)O)c2)c2c(Br)c(Br)c(Br)c(Br)c21`, for which the Potency result was “inactive”.
On the same count and under the same terms, the same measure for `O=c1oc2ccccc2c(O)c1Cc1c(O)c2ccccc2oc1=O`: “inactive”; for `O=C(Nc1ccc(Br)cc1)c1cc(Br)cc(Br)c1O`: 27.1 µM (active).

The next experiment concerns Zika virus NS2B-NS3 protease (unlinked). The experiment in a line: Optimization of GU AMC qHTS for Zika virus inhibitors: Unlinked NS2B-NS3 protease assay (AID 1347151). Further: nearly all actives have a fitted effect of over 80% in size. Particulars: recombinant ZIKV NS2B-NS3 protease, fluorogenic AMC substrate; series mostly up to 52.5 µM. The method in brief: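 In this qHTS, compounds acted on 25 nM unlinked Zika NS2B–NS3 in pH 8.0 Tris/Tween buffer. Cleavage of an AMC peptide ran 15 min at room temperature, to about 20% conversion.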
Turning to `C=C(C)[C@H]1CN[C@H](C(=O)O)[C@H]1CC(=O)O`, the result was inactive.
Same read-out and setting: the same measure for `CC(C)(C)NCC(O)c1ccccc1Cl` (stereo not drawn): “inactive”.
As to `CC(NC(C)(C)C)C(=O)c1cccc(Cl)c1` (stereo not drawn), the outcome was inactive.
The same measure, in the same setting: as for `CC(C)N(CCC(C(N)=O)(c1ccccc1)c1ccccn1)C(C)C` (stereo not drawn), the entry is “inactive”; as for `Cc1ncsc1CCCl`, “inactive”; as for `CCCCCN(C)CCC(O)(P(=O)(O)O)P(=O)(O)O`, “inactive”.
In the case of `NCCc1ccc(O)cc1`, the result was inactive.
Same read-out and setting: the same measure for `CCC1(c2ccc(N)cc2)CCC(=O)NC1=O` (stereo not drawn): “inactive”.
Same read-out and setting: the same measure for `O=P1(N(CCCl)CCCl)NCCCO1` (stereo not drawn): “inactive”; for `CC(C)c1cccc(C(C)C)c1O`: “inactive”; for `O=c1[nH]oc2c1CCNC2`: “inactive”.
Turning to `CN1C(=O)CCS(=O)(=O)C1c1ccc(Cl)cc1` (stereo not drawn), the outcome was inactive.

The next experiment deals with Zika virus NS2B-NS3 protease (linked construct). The experiment in a line: Confirmatory screen NINDS AMC qHTS for Zika virus inhibitors (AID 1347152). Further: potency means the concentration at half of the fitted maximal effect; nearly all actives have a fitted effect of over 70% in size. Particulars: Purified linked NS2B-NS3, AMC substrate fluorescence. The procedure, abridged:
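Concentration-response confirmation used the NINDS linked protease (NS2B hydrophilic domain joined to NS3 protease domain), 1 nM, with a 15-min compound preincubation. Substrate, Nle-KRR-AMC at 10 microM, was read by UV fluorescence before and after 15 min.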
As for `C[C@]12CC[C@@H]3c4ccc(OC(=O)N(CCCl)CCCl)cc4CC[C@H]3[C@@H]1CC[C@@H]2O`, the Potency is 21.5 µM (active).
Still for that read-out and setting: the same measure for `O=c1c(C2CC(c3ccc(-c4ccc(Br)cc4)cc3)Cc3ccccc32)c(O)sc2ccccc12` (stereo not drawn): 19.2 µM (active); for `O=C(Nc1ccc(Br)cc1)c1cc(Br)cc(Br)c1O`: 19.2 µM (active).

The next experiment concerns Zika virus NS2B-NS3 protease. The experiment in a line: Primary screen GU AMC qHTS for Zika virus inhibitors (AID 1347154). Further: nearly all actives have a fitted effect of over 70% in size. Further: potency means the concentration at half of the fitted maximal effect. Particulars: Zika NS2B-NS3 unlinked protease, AMC fluorogenic substrate; series mostly up to 54.1 µM. The method in brief:
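Fluorogenic AMC-substrate cleavage by noncovalent NS2B-NS3 protease complex (25 nM, pH 8.0 Tris buffer with Tween 20) followed for 15 minutes at room temperature (~20% conversion). Percent inhibition from ex340/em450 signal change, fitted by 4-parameter Hill equation.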
Regarding `CN(C)CCc1c[nH]c2cccc(OP(=O)(O)O)c12`, the Potency result was “inactive”.
Still for that read-out and setting: the same measure for `C[C@]12CCC(=O)C=C1CC[C@@H]1[C@@H]2CC[C@@]2(C)[C@H]1CC[C@]2(C)O`: “inactive”.
On the same count and under the same terms, as for `C=C(C)[C@H]1CN[C@H](C(=O)O)[C@H]1CC(=O)O`, the entry is “inactive”; as for `CC(C)(C)NCC(O)c1ccccc1Cl` (stereo not drawn), “inactive”; as for `CC(NC(C)(C)C)C(=O)c1cccc(Cl)c1` (stereo not drawn), “inactive”.
On the same count and under the same terms, as for `CCC1(c2ccccc2)C(=O)N(COC)C(=O)N(COC)C1=O`, the entry is “inactive”; as for `COc1ccc2c3c1O[C@H]1[C@H](O)CC[C@H]4[C@@H](C2)N(C)CC[C@@]341`, “inactive”.
As for `O=c1oc2ccccc2c(O)c1Cc1c(O)c2ccccc2oc1=O`, the Potency result was “inactive”.
On the same count and under the same terms, as for `CC(C)N(CCC(C(N)=O)(c1ccccc1)c1ccccn1)C(C)C` (stereo not drawn), the entry is “inactive”; as for `C[C@]12CC[C@H]3[C@@H](CCC4=CC(=O)CC[C@@H]43)[C@@H]1CC[C@@H]2OC(=O)CCC1CCCCC1`, “inactive”.
The same measure, in the same setting: as for `Cc1ncsc1CCCl`, the entry is “inactive”; as for `NCCc1ccc(O)cc1`, “inactive”.
Still for that read-out and setting: the same measure for `C[C@]12CC[C@@H]3c4ccc(OC(=O)N(CCCl)CCCl)cc4CC[C@H]3[C@@H]1CC[C@@H]2O`: 15.8 µM (active); for `Nc1ccccc1`: “inactive”.
As for `O=C(N/N=C/c1ccc([N+](=O)[O-])o1)c1cc([N+](=O)[O-])cc([N+](=O)[O-])c1O`, the Potency entry was “inactive”.
Still for that read-out and setting: the same measure for `ClCCN1CCCC1`: “inactive”; for `C[C@]12CCC(=O)C=C1CC[C@@H]1[C@H]3CC[C@](C)(O)[C@@]3(C)CC[C@@H]12`: “inactive”; for `CCN(CCO)CCn1c(Cc2ccccc2)nc2c1c(=O)n(C)c(=O)n2C`: “inactive”.
As for `CCOP(=S)(OCC)Oc1ccc2c(C)c(Cl)c(=O)oc2c1`, the Potency entry was “inactive”.
On to `COc1cc(CCN)cc(OC)c1OC`, for which the Potency entry is “inactive”.
Still for that read-out and setting: the same measure for `CCC1(CC)C(=O)C=CNC1=O`: “inactive”; for `COc1cccc2c1C(=O)c1c(O)c3c(c(O)c1C2=O)C[C@@](O)(C(=O)CO)CC3OC1CC(N2CCOC(OC)C2)C(O)C(C)O1` (stereo partly drawn): “inactive”.
Same read-out and setting: as for `CC(C)c1cccc(C(C)C)c1O`, the entry is “inactive”.
Same read-out and setting: as for `O=C(Nc1ccc(Br)cc1)c1cc(Br)cc(Br)c1O`, the figure is 35.5 µM (active).
`O=c1[nH]oc2c1CCNC2`: the Potency entry is “inactive”.
Turning to `COC(=O)C(Cl)C(=O)OC`, the Potency entry was “inactive”.
On the same count and under the same terms, the same measure for `C[C@H]1[C@@H]2Cc3ccc(O)cc3[C@@]1(C)CCN2C`: “inactive”; for `CCCCCCC(=O)CCCCCC/C=C/C[C@@H](O)[C@H](O)[C@@](N)(CO)C(=O)O`: “inactive”.
As for `CC[N+]1(CC)CCC(OC(=O)C(O)(c2ccccc2)c2ccccc2)C1` (stereo not drawn), the Potency result was “inactive”.
